This passage reports Potency results from PubChem BioAssay AID939 (National Center for Advancing Translational Sciences (NCATS), 2007).

Structures are written as SMILES. Results filed as inconclusive are left out. Where a call stands in place of a potency, no number is given. Activity calls are given as the source filed them. Calls come from the whole dose curve; as a rule, active = well fitted activation curve with a large enough effect in the main read-out, with a control signal flat; inconclusive = small, poorly fitted or top-dose-only effect, or effect the other way, or a change in a side signal; inactive = no such curve, though single readings can be large or run the other way.
Potency is the fitted concentration of half-maximal effect.

Sequence of Thyrotropin receptor (Homo sapiens) (P16473 whole entry, looked up): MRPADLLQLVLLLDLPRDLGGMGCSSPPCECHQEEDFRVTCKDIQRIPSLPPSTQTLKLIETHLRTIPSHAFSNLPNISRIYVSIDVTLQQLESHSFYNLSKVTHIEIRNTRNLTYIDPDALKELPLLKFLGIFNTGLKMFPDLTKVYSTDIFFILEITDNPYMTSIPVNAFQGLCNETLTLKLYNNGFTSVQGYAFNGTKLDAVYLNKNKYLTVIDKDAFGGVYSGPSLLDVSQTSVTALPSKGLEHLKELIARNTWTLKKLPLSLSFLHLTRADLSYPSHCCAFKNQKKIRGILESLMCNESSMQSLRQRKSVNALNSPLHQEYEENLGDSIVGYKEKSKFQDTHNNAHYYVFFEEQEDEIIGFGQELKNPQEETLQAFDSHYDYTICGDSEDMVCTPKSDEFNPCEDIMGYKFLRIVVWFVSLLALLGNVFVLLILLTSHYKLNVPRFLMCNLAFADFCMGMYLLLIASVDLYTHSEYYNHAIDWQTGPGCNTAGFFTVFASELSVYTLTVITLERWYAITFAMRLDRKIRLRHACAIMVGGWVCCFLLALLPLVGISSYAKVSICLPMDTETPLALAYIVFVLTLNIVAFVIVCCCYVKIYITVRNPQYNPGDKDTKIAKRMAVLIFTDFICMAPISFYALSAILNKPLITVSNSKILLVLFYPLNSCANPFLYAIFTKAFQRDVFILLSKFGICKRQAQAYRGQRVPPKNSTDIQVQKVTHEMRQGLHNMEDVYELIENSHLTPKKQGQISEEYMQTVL

The target of this experiment is Thyrotropin receptor (Homo sapiens) (UniProt P16473). As to the kind of experiment: Confirmation Concentration-Response Assay for Agonists of the Thyroid Stimulating Hormone Receptor. The note with it: HEK293 TSHR-CNG cells, membrane potential dye, cAMP; series mostly up to 25.6 µM. The text has this:
NIH Chemical Genomics Center [NCGC] NIH Molecular Libraries Screening Centers Network [MLSCN] MLSCN Grant: 1 X01 MH080680-01 PI Name: Dr. Marvin Gershengorn, NIH NCGC Assay Overview: Thyroid Stimulating Hormone Receptor TSH is an alpha/beta heterodimeric glycoprotein hormone secreted from the anterior pituitary gland which belongs to the glycoprotein hormone family. The actions of TSH are mediated by a seven-transmembrane receptor, which upon TSH binding couples preferentially to the G-alpha (s) protein (Gs), resulting in activation of adenylate cyclase and increase in cyclic adenosine 3', 5' monophosphate (cAMP). The TSH receptor (THSR) is mainly expressed in thyroid follicular cells and regulates their growth and function. Recombinant TSH is used to activate TSHR in patients with thyroid cancer receiving thyroid hormone suppression therapy and to screen for residual tumor after surgery, but it is expensive and must be administered intramuscularly. An orally active small molecule TSHR agonist would serve as an invaluable research tool for studying TSHR pharmacology and physiology, and would have multiple advantages in therapeutic settings. However, no selective small molecule agonist of the TSH receptor exists, and no small molecule screen for TSHR agonists has ever been reported. This cell based assay utilized a cyclic nucleotide gated ion channel (CNG) as a biosensor for cAMP induction by potential TSHR agonists. TSHR cell line HEK 293 cells stably expressing the TSHR as well as a modified CNG were purchased from BD biosciences. Stimulation of cAMP production causes the CNG to open and subsequent membrane depolarization to occur. A fluorescent membrane potential dye (BD biosciences) was utilized to detect cAMP stimulation in TSHR cells. The cells were maintained in DMEM medium (Invitrogen) containing 10 % FBS (Hyclone), 100 units/ml Penicillin, 100 ug/ml Streptomycin (Invitrogen), and 250 ug/ml Geneticin (Invitrogen) and 1 ug/ml Puromycin (Invitrogen) at 37C in 5% CO2. HEK 293 cells expressing CNG but without TSHR (parental cells) were used in concert to control for compounds signaling through endogenous receptors and targets of HEK 293 cells.
NCGC Assay Protocol Summary: High Throughput Screening. Freshly passaged cells (TSHR or parental) were dispensed into 1536-well assay plates at 4 ul/well in DMEM containing phenol red (Invitrogen), 10% FCS (Hyclone), and 100 units/ml Penicillin, 100 ug/ml Streptomycin (Invitrogen) and incubated at 37 C with 5% CO2 for 20 to 36 hrs before the robotic screening. The screen was initiated by addition of 4 ul/well membrane potential dye containing 100 uM RO 20-1724 (Sigma Aldrich), followed by 60 min incubation at room temperature to allow for dye equilibration across the cell membrane. 23 nl/well compound or control was then added to the assay plates, which were incubated for additional 30 min before reading a Envision fluorescence plate reader (Perkin Elmer) in bottom-read mode for fluorescence intensity (emission at 590 nm). Keywords: Thyroid-stimulating hormone TSH, TSHR, TSHR agonist, quantitative high throughput screening, qHTS, HTS, probe identification, CNG, cAMP, cyclic nucleotide gated ion channel PubChem
With `CC1(C)c2ccccc2N2CCC(=O)NC21/C=C/c1ccco1` (stereo not given), the Potency is 6.31 µM (active).

In the case of `Cc1cc(C)nc(N(C#N)CC(=O)N2CCC(C(N)=O)CC2)n1`, the Potency entry was “inactive”.

For the compound `Cc1onc(-c2ccccc2)c1C(=O)N1CCCSC1=Nc1ccccc1`, the Potency was 7.94 µM (active).

Take `CC(C)CC(=O)Nc1cccc(-c2cn3ccsc3n2)c1`: the Potency entry was “inactive”.

For the compound `C=CCn1c(COc2ccccc2F)nnc1SCC(=O)N1CC(=O)Nc2ccccc21`, the Potency entry is “inactive”.

With `CCOc1ccc(N(C(C)C(=O)Nc2ccc(OC)cc2)S(C)(=O)=O)cc1` (stereo not given), the Potency result is “inactive”.

Take `Cc1ccc(C)c(Cn2c(C(C)O)nc3ccccc32)c1` (stereo not given): the Potency is 3.98 µM (active).

For `Nc1ccc2c(c1)COc1ccccc1O2`, the Potency entry is “inactive”.

Regarding `Cn1cccc1Cc1nnc(SCC(N)=O)n1CCc1ccccc1`, the Potency entry was “inactive”.

Turning to `Cc1cnc(NC(=O)c2ccc3c(c2)C(=O)N(Cc2ccco2)C3=O)s1`, the Potency entry is “inactive”.

On to `CCOc1ccc(N(CC(=O)Nc2ccc(C)cc2)S(=O)(=O)c2c(C)noc2C)cc1`, for which the Potency result is “inactive”.

As for `CCC(C)(C)n1nnnc1CN(Cc1ccco1)Cc1cc2cc3c(cc2[nH]c1=O)OCO3`, the Potency entry was “inactive”.

Turning to `CN1C(=O)N(C)C2(c3ccccc3)Nn3c(s/c(=C/c4ccco4)c3=O)=NC12c1ccccc1` (stereo not given), the Potency result is “inactive”.

`CN1C(=O)C2C=CC1C1C(=O)N(c3ccccc3)C(=O)C21` (stereo not given): the Potency result was “inactive”.

As for `Cc1ccc(S(=O)(=O)N2CCC(C(=O)NCCCN3CCCCCC3)CC2)cc1`, the Potency result was “inactive”.

With `CC1(C)c2ccccc2N2CC(=O)NC21/C=C/c1ccco1` (stereo not given), the Potency was 12.6 µM (active).

In the case of `CC(=O)Nc1ccc(S(=O)(=O)N(C)c2ccccc2)cc1`, the Potency entry was “inactive”.

On to `CCOc1ccc(N(CC(=O)NC(C)(C)C)S(=O)(=O)c2c(C)noc2C)cc1`, for which the Potency entry is “inactive”.

With `Nc1cc(CN2C(=O)c3ccccc3C2=O)cc(Cl)c1O`, the Potency result is “inactive”.

With `Cc1ccc(S(=O)(=O)NC(=O)Nn2c(C)nnc2C)cc1`, the Potency entry is “inactive”.

Turning to `C=CCn1c(NCc2ccc3c(c2)OCO3)nc2ccccc21`, the Potency result is “inactive”.

Turning to `CN(Cc1ccco1)C(=O)Cn1c(=O)oc2cc(S(=O)(=O)NCc3ccccc3)ccc21`, the Potency is 12.6 µM (active).

As for `Cc1oc(-c2cccc(Cl)c2)nc1CN1CCCC(C(=O)NC(C)c2ccc3c(c2)OCCO3)C1` (stereo not given), the Potency entry was “inactive”.

As for `O=C(Nc1ccc(N2CCOCC2)cc1)C1CC1`, the Potency result was “inactive”.

In the case of `Cc1nc2ccc(Br)cn2c(=O)c1Cl`, the Potency entry is “inactive”.

With `Cc1ccccc1-c1nc(CN2CCC(C(=O)N3CCN(c4ccccn4)CC3)CC2)c(C)o1`, the Potency entry is “inactive”.

On to `COc1cc(NC(=O)c2cc(-n3cnnc3)ccc2Cl)cc(OC)c1`, for which the Potency result was “inactive”.

For the compound `Cc1occc1-c1nnc(SCC(=O)Nc2ccccc2)n1C(C)c1ccccc1` (stereo not given), the Potency was 12.6 µM (active).

With `CCCC(=O)C1=C(SCC)CC(C)(C)C(C(=O)OC)C1=O` (stereo not given), the Potency entry is “inactive”.

For `Cc1nn(-c2ccccc2)c(N2CCCC2)c1/C=N/n1cnc2scc(-c3ccccc3)c2c1=O`, the Potency is 1.58 µM (active).

`CCN(c1ccccc1)S(=O)(=O)c1ccc(Oc2ccc(-n3ccnc3)cc2)nc1`: the Potency entry is “inactive”.

With `CCc1ccccc1NC1=NCC(=O)N1Cc1ccc(OC)cc1`, the Potency is 12.6 µM (active).

For the compound `O=S(=O)(c1ccccc1)N1CCN(C2CCN(Cc3ccccc3)CC2)CC1`, the Potency result is “inactive”.

Regarding `Oc1ccccc1-c1cc(C(F)(F)C(F)F)nc(-c2ccccc2)n1`, the Potency is 7.94 µM (active).

`CCOC(=O)c1cnc(-n2nc(C)cc2C)nc1-n1nc(C)cc1C`: the Potency result was “inactive”.

As to `NC(=O)c1nsc(C(=O)N(CC(=O)NCc2ccc3c(c2)OCO3)C2CCCCC2)c1N`, the Potency is 1.26 µM (active).

On to `CCOC(=O)c1ccc(NC(=O)c2ccc(CN3CCOCC3)cc2)cc1`, for which the Potency result was “inactive”.

As to `CCSCCOC(=O)C1=C(C)N(C)C(=O)NC1c1cc(OC)ccc1OC` (stereo not given), the Potency entry is “inactive”.

With `NC(=O)c1nsc(C(=O)N(CC(=O)NCc2ccc3c(c2)OCO3)C2CCCC2)c1N`, the Potency is 12.6 µM (active).

For the compound `Cn1c(=O)[nH]c(=O)c2c1nc(N1CCCCCC1)n2CCCSc1nc2ccccc2o1`, the Potency result is “inactive”.
